# According to PubChem BioAssay AID1508601 (ICCB-Longwood Screening Facility, Harvard Medical School, 2020):
# Several values for one entry are separate records, joined by “and”; a condition that tells them apart may be missing. Equal values may be shown once. The whole screen tested about 5,700 compounds, of which about 85 (1%) were called active. Rule as the data show it: active = p53-positive nuclei above about 36% (passing the limit was not always enough); inactive = the rest. Only a selection was taken, and actives are over-represented in it overall. Where a structure was tested more than once in an assay, its records may differ in their call.
# Columns and labels:
# [1] = nuclear p53 accumulation, HPV+ cells – imaging, p53-positive nuclei imaging, 24 h, 48 h (AID 1508601); settings: 24/48 h
# [2] = target: Cellular tumor antigen p53 (Homo sapiens) (UniProt P04637); experiment: as above; settings: 24/48 h, stronger effect = higher value
# Chain of Cellular tumor antigen p53 (Homo sapiens) (P04637 whole entry, looked up): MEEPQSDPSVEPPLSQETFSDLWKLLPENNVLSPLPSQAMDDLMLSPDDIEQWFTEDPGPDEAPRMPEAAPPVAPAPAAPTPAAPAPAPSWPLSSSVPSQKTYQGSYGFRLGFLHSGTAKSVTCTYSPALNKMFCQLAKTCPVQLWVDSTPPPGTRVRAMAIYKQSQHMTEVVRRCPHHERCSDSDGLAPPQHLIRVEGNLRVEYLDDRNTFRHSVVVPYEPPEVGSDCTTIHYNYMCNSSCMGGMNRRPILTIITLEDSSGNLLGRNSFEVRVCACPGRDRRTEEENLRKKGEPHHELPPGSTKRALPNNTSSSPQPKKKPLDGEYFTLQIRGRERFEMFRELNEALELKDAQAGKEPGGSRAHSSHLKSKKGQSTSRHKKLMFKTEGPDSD
# [3] = measured here: cell number at 24 h, Library stock concentration: 10 mM
# [4] = measured here: cell number at 24 h, concentration not given here
# [5] = measured here: cell number at 48 h, Library stock concentration: 10 mM
# [6] = measured here: cell number at 48 h, concentration not given here
# [7] = Library stock concentration: 10 mM
# [8] = measured here: p53 positive nuclei at 24 h, Library stock concentration: 10 mM
# [9] = measured here: p53 positive nuclei at 24 h, concentration not given here
# [10] = measured here: cell number at 24 h, Library stock concentration: 3.33 mM
# [11] = measured here: cell number at 48 h, Library stock concentration: 3.33 mM
# [12] = Library stock concentration: 3.33 mM
# [13] = measured here: p53 positive nuclei at 24 h, Library stock concentration: 3.33 mM
smiles,measurement,setting,value
CC[n+]1c(-c2ccccc2)c2cc(N)ccc2c2ccc(N)cc21,"nuclei count, normalised","[1]; measured here: cell number at 24 h, Library stock concentration: 500 nM",102%
same,"nuclei count, normalised","[1]; measured here: cell number at 24 h, Library stock concentration: 1.5 uM",108%
same,"nuclei count, normalised","[1]; measured here: cell number at 24 h, Library stock concentration: 4.6 uM",106%
same,"nuclei count, normalised","[1]; measured here: cell number at 24 h, Library stock concentration: 13.7 uM",111%
same,"nuclei count, normalised","[1]; measured here: cell number at 24 h, Library stock concentration: 41 uM",111%
same,"nuclei count, normalised","[1]; measured here: cell number at 24 h, Library stock concentration: 123 uM",102%
same,"nuclei count, normalised","[1]; measured here: cell number at 24 h, Library stock concentration: 370 uM",117%
same,"nuclei count, normalised","[1]; measured here: cell number at 24 h, Library stock concentration: 1.111 mM",107%
same,"nuclei count, normalised","[1]; measured here: cell number at 24 h, Library stock concentration: 3.333 mM",105%
same,"nuclei count, normalised",[1]; [3],83.1%
same,"nuclei count, normalised",[1]; [4],104%
same,"nuclei count, normalised","[1]; measured here: cell number at 48 h, Library stock concentration: 500 nM",104%
same,"nuclei count, normalised","[1]; measured here: cell number at 48 h, Library stock concentration: 1.5 uM",109%
same,"nuclei count, normalised","[1]; measured here: cell number at 48 h, Library stock concentration: 4.6 uM",106%
same,"nuclei count, normalised","[1]; measured here: cell number at 48 h, Library stock concentration: 13.7 uM",109%
same,"nuclei count, normalised","[1]; measured here: cell number at 48 h, Library stock concentration: 41 uM",109%
same,"nuclei count, normalised","[1]; measured here: cell number at 48 h, Library stock concentration: 123 uM",99.5%
same,"nuclei count, normalised","[1]; measured here: cell number at 48 h, Library stock concentration: 370 uM",104%
same,"nuclei count, normalised","[1]; measured here: cell number at 48 h, Library stock concentration: 1.111 mM",99.7%
same,"nuclei count, normalised","[1]; measured here: cell number at 48 h, Library stock concentration: 3.333 mM",98.5%
same,"nuclei count, normalised",[1]; [5],75.3%
same,"nuclei count, normalised",[1]; [6],97.4%
same,"p53-positive nuclei, normalised",[2]; Library stock concentration: 500 nM,0.0282% (inactive)
same,"p53-positive nuclei, normalised",[2]; Library stock concentration: 1.5 uM,0.101% (inactive)
same,"p53-positive nuclei, normalised",[2]; Library stock concentration: 4.6 uM,-0.0128% (inactive)
same,"p53-positive nuclei, normalised",[2]; Library stock concentration: 13.7 uM,-0.0168% (inactive)
same,"p53-positive nuclei, normalised",[2]; Library stock concentration: 41 uM,0.329% (inactive)
same,"p53-positive nuclei, normalised",[2]; Library stock concentration: 123 uM,3.12% (inactive)
same,"p53-positive nuclei, normalised",[2]; Library stock concentration: 370 uM,7.73% (inactive)
same,"p53-positive nuclei, normalised",[2]; Library stock concentration: 1.111 mM,12.2% (inactive)
same,"p53-positive nuclei, normalised",[2]; Library stock concentration: 3.333 mM,19.5% (inactive)
same,"p53-positive nuclei, normalised",[2]; [7],103% (active)
same,"p53-positive nuclei, normalised",[2]; concentration not given here,34.3% (inactive)
same,"p53-positive nuclei, normalised","[2]; measured here: p53 positive nuclei at 24 h, Library stock concentration: 500 nM",0.0668%
same,"p53-positive nuclei, normalised","[2]; measured here: p53 positive nuclei at 24 h, Library stock concentration: 1.5 uM",0.166%
same,"p53-positive nuclei, normalised","[2]; measured here: p53 positive nuclei at 24 h, Library stock concentration: 4.6 uM",-0.00293%
same,"p53-positive nuclei, normalised","[2]; measured here: p53 positive nuclei at 24 h, Library stock concentration: 13.7 uM",-0.0711%
same,"p53-positive nuclei, normalised","[2]; measured here: p53 positive nuclei at 24 h, Library stock concentration: 41 uM",0.21%
same,"p53-positive nuclei, normalised","[2]; measured here: p53 positive nuclei at 24 h, Library stock concentration: 123 uM",1.53%
same,"p53-positive nuclei, normalised","[2]; measured here: p53 positive nuclei at 24 h, Library stock concentration: 370 uM",4.81%
same,"p53-positive nuclei, normalised","[2]; measured here: p53 positive nuclei at 24 h, Library stock concentration: 1.111 mM",11.9%
same,"p53-positive nuclei, normalised","[2]; measured here: p53 positive nuclei at 24 h, Library stock concentration: 3.333 mM",38.2%
same,"p53-positive nuclei, normalised",[2]; [8],127%
same,"p53-positive nuclei, normalised",[2]; [9],45.3%
CCCCC/C=C\C/C=C\C/C=C\C/C=C\CCCC(=O)N[C@H](C)COP(=O)(O)O,"nuclei count, normalised",[1]; [4],107%
same,"nuclei count, normalised",[1]; [6],103%
same,"p53-positive nuclei, normalised",[2]; concentration not given here,0.124% (inactive)
same,"p53-positive nuclei, normalised",[2]; [9],-0.0345%
N#CC(OC1OC(COC2OC(CO)C(O)C(O)C2O)C(O)C(O)C1O)c1ccccc1 (centres undefined),"nuclei count, normalised",[1]; [10],95.4%
same,"nuclei count, normalised",[1]; [11],89.1%
same,"p53-positive nuclei, normalised",[2]; [12],0.141% (inactive)
same,"p53-positive nuclei, normalised",[2]; [13],-0.0206%
Cc1ccc(-n2nccn2)c(C(=O)N2CCN(c3nc4cc(Cl)ccc4o3)CCC2C)c1 (centres undefined),"nuclei count, normalised",[1]; [10],71.4%
same,"nuclei count, normalised",[1]; [11],76.4%
same,"p53-positive nuclei, normalised",[2]; [12],0.0905% (inactive)
same,"p53-positive nuclei, normalised",[2]; [13],-0.163%
c1cc(N2CCNCC2)c2cnccc2c1,"nuclei count, normalised",[1]; [4],95.9%
same,"nuclei count, normalised",[1]; [6],98.3%
same,"p53-positive nuclei, normalised",[2]; concentration not given here,-0.118% (inactive)
same,"p53-positive nuclei, normalised",[2]; [9],-0.041%
CN(C)C(=S)SSC(=S)N(C)C,"nuclei count, normalised",[1]; [4],35.4%
same,"nuclei count, normalised",[1]; [6],24.2%
same,"p53-positive nuclei, normalised",[2]; concentration not given here,90.3% (active)
same,"p53-positive nuclei, normalised",[2]; [9],108%
Cc1sc2c(c1C)C(c1ccc(Cl)cc1)=NC(CC(=O)OC(C)(C)C)c1nnc(C)n1-2 (centres undefined),"nuclei count, normalised","[1]; measured here: cell number at 24 h, Library stock concentration: 80 uM",101% and 128% and 116%
same,"nuclei count, normalised","[1]; measured here: cell number at 24 h, Library stock concentration: 400 uM",109% and 128% and 117%
same,"nuclei count, normalised","[1]; measured here: cell number at 24 h, Library stock concentration: 2 mM",107% and 132% and 120%
same,"nuclei count, normalised",[1]; [10],128%
same,"nuclei count, normalised",[1]; [3],99.7% and 123% and 119%
same,"nuclei count, normalised","[1]; measured here: cell number at 48 h, Library stock concentration: 80 uM",95.3% and 134% and 114%
same,"nuclei count, normalised","[1]; measured here: cell number at 48 h, Library stock concentration: 400 uM",97.6% and 128% and 112%
same,"nuclei count, normalised","[1]; measured here: cell number at 48 h, Library stock concentration: 2 mM",109% and 132% and 118%
same,"nuclei count, normalised",[1]; [11],124%
same,"nuclei count, normalised",[1]; [5],99.9% and 124% and 117%
same,"p53-positive nuclei, normalised",[2]; Library stock concentration: 80 uM,0.233% (inactive) and -0.29% (inactive) and -0.79% (inactive)
same,"p53-positive nuclei, normalised",[2]; Library stock concentration: 400 uM,-0.238% (inactive) and -0.0882% (inactive) and -0.721% (inactive)
same,"p53-positive nuclei, normalised",[2]; Library stock concentration: 2 mM,3.93% (inactive) and 0.629% (inactive) and -0.825% (inactive)
same,"p53-positive nuclei, normalised",[2]; [12],7.2% (inactive)
same,"p53-positive nuclei, normalised",[2]; [7],26.8% (active) and 8.08% (inactive) and -0.599% (inactive)
same,"p53-positive nuclei, normalised","[2]; measured here: p53 positive nuclei at 24 h, Library stock concentration: 80 uM",0.0692% and 0.858% and -0.21%
same,"p53-positive nuclei, normalised","[2]; measured here: p53 positive nuclei at 24 h, Library stock concentration: 400 uM",0.159% and 1.07% and -0.0728%
same,"p53-positive nuclei, normalised","[2]; measured here: p53 positive nuclei at 24 h, Library stock concentration: 2 mM",12.9% and 4.45% and -0.21%
same,"p53-positive nuclei, normalised",[2]; [13],15.6%
same,"p53-positive nuclei, normalised",[2]; [8],54.1% and 21.9% and 0.0629%
Cc1sc2c(c1C)C(c1ccc(Cl)cc1)=NC(CC(N)=O)c1nnc(C)n1-2 (centres undefined),"nuclei count, normalised","[1]; measured here: cell number at 24 h, Library stock concentration: 46 uM",103%
same,"nuclei count, normalised","[1]; measured here: cell number at 24 h, Library stock concentration: 278 uM",99.7%
same,"nuclei count, normalised","[1]; measured here: cell number at 24 h, Library stock concentration: 1.67 mM",85.4%
same,"nuclei count, normalised",[1]; [10],123%
same,"nuclei count, normalised",[1]; [3],90.1%
same,"nuclei count, normalised","[1]; measured here: cell number at 48 h, Library stock concentration: 46 uM",106%
same,"nuclei count, normalised","[1]; measured here: cell number at 48 h, Library stock concentration: 278 uM",102%
same,"nuclei count, normalised","[1]; measured here: cell number at 48 h, Library stock concentration: 1.67 mM",87.7%
same,"nuclei count, normalised",[1]; [11],122%
same,"nuclei count, normalised",[1]; [5],84.3%
same,"p53-positive nuclei, normalised",[2]; Library stock concentration: 46 uM,-0.111% (inactive)
same,"p53-positive nuclei, normalised",[2]; Library stock concentration: 278 uM,0.158% (inactive)
same,"p53-positive nuclei, normalised",[2]; Library stock concentration: 1.67 mM,12.8% (inactive)
same,"p53-positive nuclei, normalised",[2]; [12],3.31% (inactive)
same,"p53-positive nuclei, normalised",[2]; [7],25.8% (inactive)
same,"p53-positive nuclei, normalised","[2]; measured here: p53 positive nuclei at 24 h, Library stock concentration: 46 uM",-0.0163%
same,"p53-positive nuclei, normalised","[2]; measured here: p53 positive nuclei at 24 h, Library stock concentration: 278 uM",0.11%
same,"p53-positive nuclei, normalised","[2]; measured here: p53 positive nuclei at 24 h, Library stock concentration: 1.67 mM",27%
same,"p53-positive nuclei, normalised",[2]; [13],12.7%
same,"p53-positive nuclei, normalised",[2]; [8],46.3%
